Results as given in PubChem BioAssay AID602476 (National Center for Advancing Translational Sciences (NCATS), 2012).
Inconclusive results are not listed. Entries that show only a call come without a potency. Calls of active or inactive are those of the source. The call rests on the fitted dose curve; in most records, active means well fitted activation curve with a large enough effect; inconclusive means small, poorly fitted or top-dose-only effect; inactive means flat fitted curve, though single readings scatter.

test: FLuc inhibitory activity for the follow-up compounds in a cell-based translational read-through assay; conditions: GripTite 293 FLucUGA read-through, luminescence, 48 h; series mostly up to 38.3 µM
From the text: NCGC Assay Overview: Firefly (Photinus pyralis) luciferase is one of the most commonly used transcriptional reporters. It is considered one of the more dynamically responsive reporters - that is, responsive to changes in reporter transcription - as it requires no post-translational modifications and is enzymatically active directly after protein synthesis (Wood, 1998). With no endogenous expression in mammalian cells and without the requirement of external excitation, it offers very little background signal, thus generally providing excellent signal to background for most assays. Previous profiling work to determine the prevalence of compounds that affect FLuc enzymatic activity (PubChem AID 411) identified that ~3% of the MLSMR library (then at ~72K) inhibited FLuc (Auld et al., 2008). […] Of the compounds identified in this profile that inhibited FLuc, 151 compounds were selected for further analysis, in an effort to better understand their mode of inhibiting FLuc. The assay described here was to determine the activity of the compounds in a cell-based firefly luciferase reporter gene assay originally designed to identify compounds that enchanced translational read-through of a FLuc cDNA that contained a premature stop codon (Auld et al., 2009; Auld et al., 2010). Compounds that enhance translational read-through or compounds that stabilize FLuc intracellularly are identified as active compounds in the assay.
NCGC Assay Protocol Summary: Reagents: Transient transfection of FlucUGA construct: TransFast Transfection Reagent (Promega #E2431); FLucUGA construct (refer to Auld et al., 2009) #GripTite 293 MSR Cell Line (Invitrogen #R795-07) #Complete growth media: DMEM (Invitrogen #11965), 10% HIFBS, 0.1mM MEM NEAA, 5mL/L pen-strep (of 5000U/mL stock), 600ug/mL Geneticin #Assay media: DMEM without phenol red (Invitrogen #21063), 5% charcoal-stripped HIFBS (Hyclone #SH30071.03), 0.1mM MEM NEAA In-house detection reagent: 300mM Tris-HCl, 300mM Trizma base, 300mM MgCl, 1% Triton-X100, 5mM DTT, 500uM Coenzyme A trilithium salt (Sigma #C3019),450uM ATP (Sigma #A7699), 1mM D-luciferin sodium salt monohydrate (Biosynth #L8240) Control compounds used were two known firefly luciferase inhibitors (3-(5-(3-chlorophenyl)-1,2,4-oxadiazol-3-yl)benzoic acid and 5-(2-fluorophenyl)-3-phenyl-1,2,4-oxadiazole), and DMSO. Assay Summary: Transient transfection of FlucUGA construct: Day 1: GripTite cells were plated in T175 flasks at a density of 1.75 x 10^7 cells/T175 flask in complete growth media without Geneticin and allowed to grow ON in a 37 degrees Celsius incubator. Day 2: Cells in T175 flask were transfected - with 10ug of DNA and 30uL Transfast in 12mL complete growth media without serum and without Geneticin for 4 hours at 37 degrees Celsius. After incubation, cells were trypsinized, spun down, and resuspended to a concentration of 3.3 x 10^5 cells/mL in assay media. 6uL of cells in assay buffer were dispensed at 2000cells/well (3.3 x 10^5 cells/mL) into Greiner solid-white TC-treated 1536-well plates using a Multidrop Combi (Thermo Fisher Scientific). Plates were incubated for one hour at 37 degree Celsius, 95% humidity, 5% CO2. These assay plates were then treated with 23nL of compound or DMSO using a Kalypsys pin tool, which allows for delivery of a 12-point titration of each compound to the assay plate, with a final compound concentration ranging from approximately ~38uM to 0.2nM. Assay plates were then incubated for 48 hours. After incubation, plates were washed three times with DPBS (7uL/well). After the third wash, 6uL of DPBS was added to each well. 3uL of 3X luciferase detection reagent was then added to each well using a flying reagent dispenser (FRD). After a 15 minute incubation to allow for cell lysis, luciferase activity was measured using a ViewLux CCD imager (PerkinElmer), with an average exposure time of 2-12 seconds.

Question: Which Potency does the source give for Cc1ccc(C(=O)Nc2ccc(C(=O)O)cc2)cc1S(=O)(=O)NCc1ccccc1 here?
Answer: inactive

Question: For Cc1ccc(C(=O)Nc2ccc(C(=O)O)cc2)cc1S(=O)(=O)Nc1ccccc1, which Potency is on record?
Answer: inactive

Question: For Cc1cccc(NS(=O)(=O)c2cccc(C(=O)Nc3cccc(C(=O)O)c3)c2)c1, which Potency is on record?
Answer: inactive

Question: With O=C(Nc1ccccc1-c1nc2ccccc2s1)c1cccnc1 as the compound, how does the Potency read?
Answer: inactive

Question: Which Potency does the source give for CN=c1scc(-c2ccccc2F)n1/N=C/c1ccc[nH]1 here?
Answer: 0.0504 µM (active)

Question: Which Potency does the source give for O=C(Nc1ccccc1C(=O)O)c1cc(S(=O)(=O)NCc2ccccc2)ccc1Cl here?
Answer: inactive

Question: Which Potency does the source give for O=C(O)c1ccc(NC(=O)c2cccc(NC(=O)c3cccs3)c2)cc1 here?
Answer: inactive

Question: Which Potency does the source give for Cc1ccc(C(=O)Nc2ccccc2C(=O)O)cc1S(=O)(=O)N1CCCCCC1 here?
Answer: 14.2 µM (active)

Question: With Cc1ccc2sc(-c3ccc(N)cc3)nc2c1 as the compound, how does the Potency read?
Answer: 1.59 µM (active)

Question: With COc1ccc(-c2nc3ccccc3s2)cc1NC(=O)c1ccc(F)cc1 as the compound, how does the Potency read?
Answer: inactive

Question: For COc1cccc(OC)c1C(=O)Nc1cccc(C(=O)Nc2cccc(C(=O)O)c2)c1, which Potency is on record?
Answer: inactive

Question: With CCOc1c(Cl)cc(C(=O)Nc2ccccc2C(=O)O)cc1Cl as the compound, how does the Potency read?
Answer: inactive

Question: For COc1ccccc1C(=O)Nc1ccc(C(=O)Nc2ccccc2C(=O)O)cc1, which Potency is on record?
Answer: inactive

Question: Which Potency does the source give for COc1ccc(-c2nc3ccccc3s2)cc1O here?
Answer: 5.65 µM (active)

Question: Which Potency does the source give for O=C(O)c1cccc(NC(=O)c2cccc(NC(=O)C3CCCO3)c2)c1 (stereo not given) here?
Answer: inactive

Question: With COc1ccc(-c2cccc(C(=O)Nc3cccc(C(=O)O)c3)c2)cc1 as the compound, how does the Potency read?
Answer: 11.3 µM (active)

Question: Which Potency does the source give for CC(=O)Oc1ccc(C(=O)Nc2ccccc2C(=O)Nc2ccc(C(=O)O)cc2)cc1 here?
Answer: inactive

Question: Which Potency does the source give for Cc1ccc(C(=O)Nc2cccc(C(=O)O)c2)cc1 here?
Answer: 4.49 µM (active)

Question: Which Potency does the source give for COc1cc(C(=O)Nc2cc(C)c(O)c(-c3nc4ccccc4s3)c2)cc(OC)c1OC here?
Answer: inactive

Question: With CCCC(=O)Nc1nc2ccc(OCC)cc2s1 as the compound, how does the Potency read?
Answer: 12.6 µM (active)

Question: Which Potency does the source give for COc1ccc2nc(NC(=O)c3ccc(S(=O)(=O)N4CCCC(C)C4)cc3)sc2c1 (stereo not given) here?
Answer: inactive

Question: With O=C(Nc1ccccc1C(=O)O)c1cccc(NC(=O)c2ccc(Br)o2)c1 as the compound, how does the Potency read?
Answer: inactive

Question: With COc1ccc2nc(NC(=O)c3cccc(S(=O)(=O)N4CCOCC4)c3)sc2c1 as the compound, how does the Potency read?
Answer: inactive

Question: Which Potency does the source give for Oc1ccc(-c2nc3ccccc3s2)c(O)c1 here?
Answer: 10 µM (active)

Question: Which Potency does the source give for CC(=O)Nc1cccc(C(=O)Nc2ccccc2C(=O)O)c1 here?
Answer: inactive

Question: Which Potency does the source give for O=C(Cc1ccccc1)Nc1ccccc1C(=O)Nc1ccc(C(=O)O)cc1 here?
Answer: inactive

Question: With O=C(O)c1cccc(NC(=O)c2ccc(Cl)c(S(=O)(=O)N3CCCCCC3)c2)c1 as the compound, how does the Potency read?
Answer: 0.711 µM (active)

Question: Which Potency does the source give for Cc1ccc(S(=O)(=O)N2CCOCC2)cc1C(=O)Nc1ccccc1C(=O)O here?
Answer: inactive

Question: With O=C(Cc1ccccc1)Nc1ccc(C(=O)Nc2ccccc2C(=O)O)cc1 as the compound, how does the Potency read?
Answer: inactive

Question: Which Potency does the source give for O=C(COC(=O)c1ccccc1[N+](=O)[O-])c1ccc2c(c1)OCO2 here?
Answer: inactive

Question: With Cc1ccc(C(=O)O/N=C(\N)c2ccccn2)cc1 as the compound, how does the Potency read?
Answer: 3.56 µM (active)

Question: Which Potency does the source give for COc1ccc2nc(NC(=O)c3ccc(NS(=O)(=O)c4cccs4)cc3)sc2c1 here?
Answer: inactive

Question: With Cc1ccc(NS(=O)(=O)c2ccc(Cl)c(C(=O)Nc3cccc(C(=O)O)c3)c2)cc1 as the compound, how does the Potency read?
Answer: inactive

Question: With Nc1ccc(C(=O)Nc2ccccc2C(=O)O)cc1 as the compound, how does the Potency read?
Answer: inactive

Question: For COc1ccc2nc(NC(=O)c3ccccc3C(=O)O)sc2c1, which Potency is on record?
Answer: inactive

Question: For O=C(Nc1ccccc1C(=O)O)c1ccc(Cl)c(S(=O)(=O)N2CCOCC2)c1, which Potency is on record?
Answer: inactive

Question: For COc1ccc(Br)cc1C(=O)Nc1ccc(C(=O)O)cc1, which Potency is on record?
Answer: inactive

Question: Which Potency does the source give for CN(C)S(=O)(=O)c1ccc(C(=O)Nc2ccccc2C(=O)O)cc1 here?
Answer: inactive

Question: Which Potency does the source give for O=C(Nc1ccccc1C(=O)O)c1ccccc1 here?
Answer: inactive

Question: For Nc1ccc(-c2nc3ccc(C(=O)O)cc3s2)cc1, which Potency is on record?
Answer: 0.283 µM (active)
